{"source": "ChEMBL document CHEMBL3988442", "about": "“University of Dundee, Small-Polar-MMV Screening Library” (2021)", "note": "The whole screen tested about 53,000 compounds, of which about 900 (1.7%) showed an effect of 50% or more. The entries come from a sample that favours strong results as a whole."}
{"test_system": "Mycobacterium tuberculosis", "assay": "Cornell - Phenotypic assay to identify agents that inhibit growth of Mycobacterium tuberculosis", "type": "functional", "parameters": "scale not given: direction of the effect not stated beside the values", "details": "10 mM as filed; unlikely as a test dose", "units": {"Percent Effect": "%"}}
{"smiles": "Cc1cnn(CC2CN(CCc3cccs3)CCO2)c1", "note": "(centres undefined)", "Percent Effect": 13.16}
{"smiles": "Cn1cc(CNc2nc3cc(Cl)ccc3n2C)cn1", "Percent Effect": 16.71}
{"smiles": "CNCc1cc(F)ccc1Oc1ccc(Cl)cc1", "Percent Effect": -16.87}
{"smiles": "Cc1[nH]n(-c2ccccc2)c2nnc(N)c1-2", "Percent Effect": 107.4}
{"smiles": "CC(C)C[C@@H]1N[C@H](C(=O)NCC2CC2)Cc2c[nH]c3cccc1c23", "Percent Effect": 40.17}
{"smiles": "CSc1cccc(CNC(=O)[C@H]2CNC[C@@H](C(=O)N3CCOCC3)C2)c1", "Percent Effect": -25.42}
{"smiles": "Clc1cnc(NCc2ccccc2N2CCOCC2)nc1", "Percent Effect": 11.26}
{"smiles": "CCOc1ccc(C(C)Nc2ncnc3c2CCNC3)cc1OCC", "note": "(centres undefined)", "Percent Effect": 51.31}
{"smiles": "Cc1cc(NCCNS(C)(=O)=O)nc2cc3c(cc12)CCC3", "Percent Effect": -25.91}
{"smiles": "CCOc1cccc2c1OCC(C(=O)NS(=O)(=O)c1ccc(Cl)s1)=C2", "Percent Effect": 9.699}
{"smiles": "COC(=O)c1ccc2c(-c3ccnc(NCCO)n3)c[nH]c2c1", "Percent Effect": -4.775}
{"smiles": "O=C1CC(c2ccsc2)c2sc(C(=O)O)c(-c3ccccc3)c2N1", "note": "(centres undefined)", "Percent Effect": -23.75}
{"smiles": "Cc1ncsc1-c1nnc(C2CCCN2C(=O)Cn2cccn2)o1", "note": "(centres undefined)", "Percent Effect": -1.275}
{"smiles": "Cc1cccc(CN(Cc2ccccn2)Cc2ncc(C(C)(C)C)o2)c1", "Percent Effect": 69.04}
{"smiles": "COCC(=O)N1CCc2ncc(Cn3cncn3)n2CC1", "Percent Effect": 12.01}
{"smiles": "CC(C)C(=O)N1CCC(c2c(C(N)=O)sc3ccccc23)C1", "note": "(centres undefined)", "Percent Effect": -20.56}
{"smiles": "CCOc1cc(C(=O)N2CCCC(c3noc(C)n3)C2)ccc1OC", "note": "(centres undefined)", "Percent Effect": 13.87}
{"smiles": "COCC(=O)N(Cc1ccc2[nH]ccc2c1)C1CC1", "Percent Effect": 26.94}
{"smiles": "c1cc(-c2n[nH]cc2-c2ccnc(N3CCCC3)n2)ccn1", "Percent Effect": 22.12}
{"smiles": "N#Cc1ncn(CCC(=O)Nc2c(Cl)cccc2Cl)n1", "Percent Effect": 58.03}
{"smiles": "CCN(C(=O)c1ccc2c(c1)OCO2)C1CC(=O)NC1=O", "note": "(centres undefined)", "Percent Effect": -9.897}
{"smiles": "Cn1cc(C2=NOC(C(=O)NC3(c4cccc(F)c4)CCCC3)C2)cn1", "note": "(centres undefined)", "Percent Effect": -24.87}
{"smiles": "COC(=O)C1CCN(C(=O)c2nnc3ccc(C)cc3n2)CC1", "Percent Effect": -19.31}
{"smiles": "CCc1nc(NS(=O)(=O)c2cccc(F)c2C)no1", "Percent Effect": 37.51}
{"smiles": "CCOc1ccccc1CNC(=O)c1cnn(CC)c1C(F)(F)F", "Percent Effect": 4.777}
{"smiles": "Cl.NC1CCc2nc(-c3ccncc3)nc(Nc3cccc(F)c3)c2C1", "note": "(centres undefined)", "Percent Effect": 61.47}
{"smiles": "Nc1nnc(CCNC(=O)c2cccc(C3CCCNC3)c2)s1", "note": "(centres undefined)", "Percent Effect": 4.454}
{"smiles": "CNc1nc2c(s1)C(c1cccc(Cl)c1Cl)CC(=O)N2", "note": "(centres undefined)", "Percent Effect": 35.33}
{"smiles": "Cc1ncc(-c2ccccn2)c(CCNC(=O)C2CCCC2)n1", "Percent Effect": -18.28}
{"smiles": "O=C(O)C(F)(F)F.O=C(c1c[nH]cn1)N1CCOCC2(C1)CN(c1ccccc1)C(=O)CO2", "note": "(centres undefined)", "Percent Effect": 29.26}
{"smiles": "Cc1nc2ccnn2c(C)c1CCC(=O)N1CCN2CCCCC2C1", "note": "(centres undefined)", "Percent Effect": -1.576}
{"smiles": "Cc1cccc(NC2CCN(C(=O)Nc3ccc(F)c(F)c3)CC2)n1", "Percent Effect": 108.1}
{"smiles": "CCN(C(=O)Cc1ccc(NCc2nccn2C)cc1)c1ccccc1", "Percent Effect": 9.386}
{"smiles": "O=C(CC(SC1CCCCC1)C(=O)O)c1ccc(Br)cc1", "note": "(centres undefined)", "Percent Effect": 52.8}
{"smiles": "CC(=O)N1CCC(c2n[nH]cc2-c2ccnc(N)c2)C1", "note": "(centres undefined)", "Percent Effect": -32.92}
{"smiles": "CC(C)CC(C)NC1CCN(c2cccc(-c3cscn3)c2)CC1", "note": "(centres undefined)", "Percent Effect": 2.317}
{"smiles": "COc1ccc(OC)c(C2CCN(C3CCOCC3)C2)c1", "note": "(centres undefined)", "Percent Effect": -54.14}
{"smiles": "Cc1ccccc1C(=O)N1CC[C@H](O)[C@@H](N2CCOCC2)CC1", "Percent Effect": 45.8}
{"smiles": "Cc1nc(CN(C)C2CCCN(c3ccccc3)C2)no1", "note": "(centres undefined)", "Percent Effect": -1.27}
{"smiles": "NC(=O)CN1CC(c2nc(C3CC3)no2)C1.O=C(O)C(=O)O", "Percent Effect": -1.644}
{"smiles": "Cc1cc2ccccc2n1CCC(=O)N1CCCC2(CC1)CNC(=O)O2", "note": "(centres undefined)", "Percent Effect": -6.951}
{"smiles": "COc1ccc2cc(NC(=O)CCNc3ncccn3)cnc2c1", "Percent Effect": -7.502}
{"smiles": "CS(=O)(=O)NC[C@H]1OC[C@H]2CN(CCc3ccccc3)CC[C@H]21.O=C(O)C(F)(F)F", "Percent Effect": 1.676}
{"smiles": "COc1cccc2c1OCC(CNc1cc(N)nc(SC)n1)C2", "note": "(centres undefined)", "Percent Effect": 106}
{"smiles": "COc1cccc([C@@H]2CCN(Cc3cn(C)c4ccccc34)C[C@H]2O)c1", "Percent Effect": -6.919}
{"smiles": "C=C/C=c1\\c(=C/C)oc2c(NCc3ccccc3)nc(CC)nc12", "Percent Effect": 44.26}
{"smiles": "Cc1nc(N2CCCC2)nc(C)c1NS(C)(=O)=O", "Percent Effect": 7.192}
{"smiles": "CCCNC(=O)NC(C)c1ccccn1", "note": "(centres undefined)", "Percent Effect": 55.13}
{"smiles": "Cc1noc(C)c1CCC(=O)N[C@@H]1CC[C@@H](Oc2cccnc2)[C@@H]1O", "Percent Effect": 15.37}
{"smiles": "NC(=O)C1=NC2=NS(=O)(=O)c3ccccc3N2N1Cc1ccc(Br)cc1", "Percent Effect": 106.5}
{"smiles": "CSCCC(NC(N)=O)C(=O)NCc1c(C)nn(-c2ccccc2)c1C", "note": "(centres undefined)", "Percent Effect": -4.034}
{"smiles": "Br.O=C(CN(C1=NCCCCC1)c1ccc(Cl)cc1)c1ccccc1", "Percent Effect": 14.11}
{"smiles": "CC(C)c1noc(CN2CCN(C(=O)c3cc(Cl)ccc3F)CC2)n1", "Percent Effect": 34.44}
{"smiles": "Cc1n[nH]c(C)c1CCC(=O)N[C@@H]1CCC[C@@H](Oc2ccccc2)[C@@H]1O", "Percent Effect": -14.05}
{"smiles": "Cc1cc(C)n(CCNCc2cc(-c3ccc(Cl)cc3)c[nH]c2=O)n1", "Percent Effect": -2.359}
{"smiles": "Cc1cc(-c2ccc(=O)n(CCNC(=O)C3CCC3)n2)c(C)o1", "Percent Effect": -20.09}
{"smiles": "O=S(=O)(NCCNc1ccc(-n2cccc2)nn1)c1cccs1", "Percent Effect": 107.8}
{"smiles": "CCC1c2ccccc2CCN1CCNS(C)(=O)=O", "note": "(centres undefined)", "Percent Effect": -0.3963}
{"smiles": "Cc1ccc(N2CCCN(C(=O)c3n[nH]c4c3CCC4)CC2)nn1", "Percent Effect": 19.39}
{"smiles": "CCc1c(C)nc2cc(C3CCN(Cc4ccc(F)cc4)C3)nn2c1O", "note": "(centres undefined)", "Percent Effect": -30.4}
{"smiles": "Cc1cncc(C2CCN(Cc3ccsc3)CC2)n1", "Percent Effect": 41.74}
{"smiles": "CCO[C@H]1CO[C@@]2(CCN(Cc3ccc4c(c3)OCO4)C2)C1.O=C(O)C(F)(F)F", "Percent Effect": 22.33}
{"smiles": "O=C(NC1CC1)N1C[C@H]2CN(Cc3cccc(F)c3)C(=O)[C@H]2C1", "Percent Effect": -1.024}
{"smiles": "CC(C)[C@H]1CN(Cc2ccncc2)C[C@@H]1NC(=O)C1(C#N)CCOCC1", "Percent Effect": 8.101}
{"smiles": "CCn1cc(S(=O)(=O)NC(CO)Cc2c[nH]c3ccccc23)cn1", "note": "(centres undefined)", "Percent Effect": -1.971}
{"smiles": "COC1CCCN(C2CCN(c3cccc(-c4csc(C)n4)c3)CC2)C1", "note": "(centres undefined)", "Percent Effect": -0.3551}
{"smiles": "Cn1ccnc1SCC(=O)NCc1ccc2c(c1)CCC(=O)N2", "Percent Effect": -11.99}
{"smiles": "CC(C)CC(=O)N1CC[C@H]2C[C@H](c3nccs3)O[C@@H]2C1", "Percent Effect": 29.2}
{"smiles": "CN(Cc1ccc(F)cc1)CC1(O)CCN(C(=O)c2ccccn2)C1", "note": "(centres undefined)", "Percent Effect": 17.87}
{"smiles": "Cc1cc(N2CCC(Cc3ccccc3)CC2)ncn1", "Percent Effect": 22.55}
{"smiles": "CN(C)c1ncc(NS(=O)(=O)c2ccc(OC(F)(F)F)cc2)cn1", "Percent Effect": 23.91}
{"smiles": "COCCN(C)Cc1cn(C)nc1-c1ccc2c(c1)OCCO2", "Percent Effect": -52.38}
{"smiles": "CC(=O)Nc1nc(C2CCN(C(C)C)CC2)cs1", "Percent Effect": -15.97}
{"smiles": "CC(C)CCNc1nc(C(=O)NC2CC2)cs1", "Percent Effect": 44.5}
{"smiles": "CC1c2ccc(F)cc2CCN1C(=O)c1[nH]c(=O)[nH]c(=O)c1N", "note": "(centres undefined)", "Percent Effect": 102.4}
{"smiles": "Cn1cccc1C(O)CNC(=O)c1ccc(C(F)(F)F)cc1", "note": "(centres undefined)", "Percent Effect": 56.65}
{"smiles": "Cc1cc(CN2CCN(C(C)c3nc(C(C)C)no3)CC2)no1", "note": "(centres undefined)", "Percent Effect": -1.591}
{"smiles": "COc1coc(C(=O)Nc2nc(-c3cccnc3)cs2)cc1=O", "Percent Effect": 11.19}
{"smiles": "COc1cccc(CC2CCCN2Cc2nccn2C)c1", "note": "(centres undefined)", "Percent Effect": 13.47}
{"smiles": "CC1(C)OC(=O)N(CC(=O)N2CCC(c3ccccc3F)C2)C1=O", "note": "(centres undefined)", "Percent Effect": 22.76}
{"smiles": "COCCNC(=O)Nc1ccc(C(=O)N2CCSCC2)cc1C", "Percent Effect": -6.31}
{"smiles": "FC1(F)CCN(Cc2cccnc2)CC12CCN(c1ccccc1)C2.O=C(O)C(F)(F)F.O=C(O)C(F)(F)F.O=C(O)C(F)(F)F", "note": "(centres undefined)", "Percent Effect": 59.15}
{"smiles": "O=C(O)c1sccc1Oc1ccc(NC(=O)C2CC2)cc1", "Percent Effect": 55.89}
{"smiles": "CCc1ncc2c(n1)CN(Cc1nc(-c3ccco3)oc1C)CC2", "Percent Effect": -14.23}
{"smiles": "Cc1cccc(NC2CCN(C(=O)Nc3cc(F)cc(F)c3)CC2)n1", "Percent Effect": -33.08}
{"smiles": "CN(Cc1cccc(F)c1)Cc1nc2c(cnn2C)c(=O)[nH]1", "Percent Effect": -23.35}
{"smiles": "Cc1cc2nccc(C3CCN(C(=O)c4ccccc4F)CC3)n2n1", "Percent Effect": 6.226}
{"smiles": "CC(C)(C)CC(=O)N1CCC(c2nn(CCN)c3nccnc23)C1", "note": "(centres undefined)", "Percent Effect": -1.305}
{"smiles": "Cc1cc(C)c2c(N3CCN(C(=O)N4CCOCC4)CC3)ncnc2n1", "Percent Effect": -18.35}
{"smiles": "COCc1noc(-c2ccc(N(C)Cc3ncccc3C)nc2)n1", "Percent Effect": 3.239}
{"smiles": "CCOCCCn1c(NC(=O)c2ccc(C)nc2)nc2ccccc21", "Percent Effect": 49.04}
{"smiles": "COc1ccc(Cl)cc1-c1nc(N)nc(N(C)C)n1", "Percent Effect": 31.47}
{"smiles": "COc1cccc(CN2CCC(c3nn(CCN)c4nccnc34)C2)c1", "note": "(centres undefined)", "Percent Effect": -33.21}
{"smiles": "O=C(CC1CCCC1)N1CCC(c2cc3ncccc3c(O)n2)CC1", "Percent Effect": -42.1}
{"smiles": "O=C(Nc1ccnc2ccnn12)c1ccc(N2CCC(O)CC2)cc1", "Percent Effect": 85.62}
{"smiles": "Cn1cc(NC(=O)Cn2c(CS(C)(=O)=O)nc3ccccc32)cn1", "Percent Effect": -19.06}
{"smiles": "COCCn1ccc2c(NC(=O)c3n[nH]c4c3CCC4)cccc21", "Percent Effect": 61.23}
{"smiles": "O=C1CO[C@H]2CN(Cc3cccc(F)c3F)C[C@@H]2N1C1CCOCC1", "Percent Effect": -21.84}
{"smiles": "Cc1ccc(N2N=C(C(=O)O)S(=O)(=O)c3cccnc32)cc1", "Percent Effect": 51.3}
